Peg3 imprint – genomic imprint erasure induction; mouse ES Peg3-LacZ reporter, beta-gal luminescence, 40 h; Potency, µM (doses to about 60.7 µM), for the others: at the top dose activity change, positive = activation, usual class: activators; 0.02% of 110,000 active; AID 1948
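Imprint erasure is scored as LacZ activity from the silenced maternal Peg3 allele in feeder-free female ES cells cultured 40 h with LIF. Luminescence is normalized to in-plate negative controls and fitted to the Hill equation.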
p53ts 32C kill – p53ts cell cytotoxicity, permissive temperature; H1299-p53A138V at 32C, ATP luminescence viability, 24 h; Potency, µM (doses to about 46.1 µM), inactives show top-dose activity change, negative = cytotoxicity, most hits filed as cytotoxic; 0.93% of 130,000 active; AID 924;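 note: 0% = DMSO and -100% = full killing by reference compound; nearly all actives have a fitted effect of over 55% in size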
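Viability by ATPlite luminescence after 24 h compound treatment (up to 46 uM) at the permissive 32C. Cells are H1299 carrying p53 A138V. Scale runs from DMSO basal to 100 uM tamoxifen as full kill; AC50 from Hill fits.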
p53ts 39C tox – p53ts cell cytotoxicity, nonpermissive temperature; H1299-p53A138V viability at 39C, ATP luminescence, 24 h; Potency, µM (highest dose often 46.1 µM), inactives show at the top dose activity change, negative = cell killing, usual class: cytotoxic; 1.5% of 130,000 active; note: % is set by controls: 0 for no effect and ±100 for the full control effect; nearly all actives have a fitted effect of over 55% in size
IkB sig inh – suppresses IkB signaling in ABC-DLBCL reporter cells. ABC-DLBCL IkBa-CBG/CBR dual luciferase ratio, 4 h; response scale: scaled: untreated 0%, proteasome inhibitor 100%. Potency, µM (titrated, usually from 57.1 µM), for the others: at the top dose IkBa stabilization activation. 0.04% of 110,000 active. AID 445; active = well fitted curve in the direction sought with a large enough effect in the signal ratio, not every such curve was filed as active; inconclusive = small, poorly fitted or top-dose-only effect, or a change in a side signal; the % refers to the signal ratio;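 note: the direction sought is a rising ratio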
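In this assay, an IκBα–CBG68 fusion accumulates when IKK-driven degradation is blocked; native CBR normalizes for cell number. OCI-Ly3 cells were treated 4 h with compound and doxycycline, then green and red light read after Chroma-Glo addition.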
* marks the source's active call; other numbers are inactive results; ? = inconclusive; nt = not tested or not shown; [ ] = dose if it differs, or a comment. A selection: hits, their analogues and other compounds. The true share with any hit is near 1.6%. Unless noted, calls come from the whole dose curve; as a rule, active = well fitted curve in the direction sought with a large enough effect; inconclusive = small, poorly fitted or top-dose-only effect, or another doubt; inactive = no such curve, though single readings can be large; an effect the other way counts as inactive or inconclusive. Potency is the fitted concentration of half-maximal effect.

SMILES | Peg3 imprint | p53ts 32C kill | p53ts 39C tox | IkB sig inh
CCc1nnc(NC(=O)c2ccc(S(=O)(=O)N(CC(C)C)CC(C)C)cc2)o1 | -21% | -3% | 13µM* | 2%
COc1ccc(-c2cn3cc(C)ccc3n2)cc1OC | -84% | 10µM* | 13µM* | 0%
CCOC(=O)c1cc(-c2ccc(OC)cc2)n(CCC(=O)NCCc2ccccc2)c1C | -16%[10.9 µM] | 41% | 1% | ?
CCCC[C@@H]1C[C@H]1[C@@H](NP(=O)(c1ccccc1)c1ccccc1)c1ccccc1OC | -23% | ? | 25µM* | nt
COc1cccc(NC(=O)CSCc2cc(=O)c3ccc(C)c(C)c3[nH]2)c1 | 7%[10.9 µM] | 10% | ? | ?
O=C(Nc1ccccc1C(F)(F)F)c1ccc2oc(=O)c(S(=O)(=O)c3ccc(F)cc3)cc2c1 | -6%[10.9 µM] | 10µM* | 13µM* | ?
O=C(Nc1ccc(CN2CCOCC2)cc1)c1cc2ccccn2n1 | -88% | 5µM* | 6.3µM* | 6%
CC(C(=O)O)c1ccc(N2Cc3ccccc3C2=O)cc1 (stereo not drawn) | -92% | 10µM* | 10µM* | nt
CCS(=O)(=O)c1ncc(N(Cc2ccccc2)Cc2ccco2)c(C(=O)Nc2cccc(Cl)c2C)n1 | -6%[10.9 µM] | 4% | 3% | ?
COc1cc(/C=C/c2ccccc2)oc(=O)c1 | 14% | -23%[1.84 µM] | ? | 13%
COc1cccc(-c2cc(=O)c3ccc(OC)cc3o2)c1 | -20% | -12% | -16% | nt
CCN(CC)S(=O)(=O)c1ccc2c(c1)c(=O)c(C(=O)NCc1ccccc1Cl)cn2C | 28%[10.9 µM] | ? | 6.3µM* | ?
CCN(CC)CCOC(=O)c1ccc(NC(=O)CSc2cc(=O)n(CC)c3ccccc23)cc1 | ? | -3% | 10µM* | 1%
CCCC[C@H](CC)CN=C(N)NC(N)=NCCCCCCN=C(N)NC(N)=NC[C@@H](CC)CCCC | -26%[16.8 µM] | -21%[20.6 µM] | 13µM* | 17%[25.6 µM]
CCc1nn2cc(-c3ccccc3)nc2s1 | -91% | 10µM* | 16µM* | ?
COc1ccc(C(=O)Nc2cc(OC)ccc2OC)cc1 | -13% | ? | ? | ?
CCCCCC[C@@H]([C@H](C)O)n1cnc2c(N)ncnc21 | nt | 7% | 18% | 2%
O=S(=O)(NCC(Nc1ccc(Cl)cc1)c1ccccc1)c1ccccc1 (stereo not drawn) | -1%[10.9 µM] | ? | 22µM* | ?
CCOC(=O)c1cc(-c2ccccc2)n(-c2cccc(C(=O)N(CC)c3ccccc3)c2)c1C | -17%[10.9 µM] | 29% | 10% | 1%
O=c1ccn([C@@H]2O[C@@H](COP(=O)(O)OP(=O)(O)O)[C@H](O)[C@@H]2O)c(=O)[nH]1 | nt | 1% | 18% | -2%
O=C(Nc1ccc(C(=O)N2CCN(c3ccc(F)cc3)CC2)cc1)c1nsc2ccccc12 | 6%[10.9 µM] | 16% | -15% | ?
Oc1ccccc1-c1nc(/C=C/c2ccccc2Cl)no1 | -55%[10.9 µM] | 7.9µM* | 7.9µM* | ?
CCC(c1nnnn1Cc1ccccc1)N(Cc1ccco1)Cc1cc2cc(OC)ccc2[nH]c1=O (stereo not drawn) | nt | -14% | -6% | 4µM*
COc1cccc(NC(CNS(=O)(=O)c2ccc(Cl)cc2)c2ccccc2)c1 (stereo not drawn) | 2%[10.9 µM] | ? | 13µM* | 0%
COc1cc(OC)c(-c2cc(C(=O)NCc3ccc(F)cc3)c3c(-c4ccccc4)[nH]nc3n2)cc1OC | 12%[10.9 µM] | 8.9µM* | ? | 1%
SMILES | Peg3 imprint | p53ts 32C kill | p53ts 39C tox | IkB sig inh
Cc1nn(S(=O)(=O)c2ccc(C(C)(C)C)cc2)c(C)c1S(=O)(=O)N1CCC(C)CC1 | -7%[10.9 µM] | -14% | ? | -1%
Brc1cccc(-c2nn(-c3ccccc3)c3c2cnc2cc4c(cc23)OCO4)c1 | -6%[10.9 µM] | 6% | 22% | ?
Cc1cc(OCCCSc2nc(-c3ccc(C(C)(C)C)cc3)nc3cc(=O)[nH]n23)ccc1Cl | -10%[10.9 µM] | 30% | 16µM* | 4%
O=C(NCc1ccccc1Cl)c1cccc(C(F)(F)F)c1 | nt | -25% | 16µM* | nt
COc1ccc(C)cc1Nc1nc(N)c2cc(OC)c(OC)cc2n1 | 8%[10.9 µM] | 20µM* | 20µM* | ?
COc1ccc(OCC(=O)Nc2cc(-c3nc4ccccc4s3)ccc2C)cc1 | -16%[10.9 µM] | -25% | 16µM* | 2%
COc1ccc(C(=O)NCCCn2ccnc2)cc1 | -5% | 5% | 0% | 0%
Cc1ccccc1NS(=O)(=O)c1ccc2[nH]c3c(c2c1)CCCCC3 | 19%[10.9 µM] | 9% | 25µM* | ?
c1ccc(-c2noc(-c3cccnc3)n2)nc1 | -92% | 13µM* | 13µM* | 3%
COc1ccc(-c2[nH]nc3nc(-c4cc(OC)c(OC)c(OC)c4)cc(C(=O)O)c23)cc1 | -13%[10.9 µM] | -17% | ? | 0%
CC(=O)N1CCCc2cc(S(=O)(=O)N3CCN(c4ccc(F)cc4)CC3)ccc21 | -12%[10.9 µM] | 1% | -19% | 3%
CCSc1nnc(NC(=O)c2cnccn2)s1 | -2% | -4% | -4% | -3%
c1ccc(-c2nc3nonc3nc2-c2ccccc2)cc1 | -27% | ? | 13µM* | 6%
Cn1c2ccccc2c2c(C(=O)N3CCN(c4cccc(C(F)(F)F)c4)CC3)cn(C3CCCCC3)c(=O)c21 | 13%[10.9 µM] | 23% | 6% | 3%
Cc1ccc(C(=O)Nc2ccccc2C(=O)NC(CC(=O)O)C(=O)O)cc1 (stereo not drawn) | -31% | -24% | -25% | ?
CO[C@H]1COC(=O)C/C=C\[C@@H](C)COC(=O)[C@H]2CCCN2C(=O)C/C=C\[C@H]1C | nt | 3%[9.22 µM] | -7%[9.22 µM] | nt
CC(C)CC(=O)Nc1ccc(-c2cn3ccsc3n2)cc1 | -45% | 1µM* | 1µM* | ?
Cc1ccc(Nc2ccccc2)cc1 | nt | -13% | 4% | nt
O=S(=O)(c1ccccc1)c1nc(-c2ccc(F)cc2)oc1NCc1ccccc1 | -7%[10.9 µM] | 7% | -8% | -2%
Clc1ccc2nc(-c3ccc(N4CCOCC4)cc3)c(Nc3ccccc3)n2c1 | -7%[10.9 µM] | -3% | 19% | ?
O=C(Nc1ccc(NC(=O)c2ccco2)nc1)c1cccnc1 | -47% | 10µM* | 13µM* | ?
COc1ccc(N2CCN(CCCNC(=O)c3cc(Nc4ccccc4OC)nc4ccccc34)CC2)cc1 | -21%[10.9 µM] | 1% | ? | ?
COc1cc(C2c3[nH]c4ccccc4c3CC3C(=O)N4C(Cc5c([nH]c6ccccc56)C4c4cc(OC)c(OC)c(OC)c4)C(=O)N32)cc(OC)c1OC (stereo not drawn) | nt | -7%[9.22 µM] | -13%[9.22 µM] | nt
CCc1nnc(NC(=O)CSc2nc3c(cc2C#N)CCCC3)s1 | 16% | 0.79µM* | 1.6µM* | 0%
Cc1c(C(=O)N(C)C)sc2c1c(=O)n(-c1ccc(Cl)c(Cl)c1)c(=O)n2CC(=O)Nc1cccc(C(F)(F)F)c1 | 13%[10.9 µM] | 6% | -20% | -1%
COc1ccc(C(=O)c2c[nH]c3ccccc23)cc1 | -26% | 7.9µM* | 10µM* | 0%
CCOC(=O)Cn1c(=O)n(CC2CCCO2)c2nc(-c3ccc(OCC)cc3)nc(C(N)=O)c21 (stereo not drawn) | 17%[10.9 µM] | 0% | 9% | ?
CCN(c1ccccc1)S(=O)(=O)c1nnc(NC(=O)c2ccco2)s1 | -35%[10.9 µM] | ? | 1.3µM* | 8%
COc1cc(-c2noc(-c3ccc(N4CCN(C)CC4)c([N+](=O)[O-])c3)n2)cc(OC)c1OC | -2%[10.9 µM] | -11% | 2% | 1%
O=C(Nc1nc(-c2ccccn2)cs1)c1ccc(Cl)s1 | -13% | 16% | 4% | 1µM*

Assay outcomes from PubChem BioAssay.
